Screening data from PubChem BioAssay.
Sfp inh = blocks B. subtilis Sfp PPTase activity; Biochemical Sfp PPTase activity, qHTS; Potency, µM, for inactives: largest response in the series, negative = inhibition, most hits filed as inhibitors; 310,000 tested, 3.5% active;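 note: the enzyme is Sfp with the accession as filed and its product quenches rhodamine fluorescence; 0% = enzyme reaction without inhibitor and -100% = no enzyme wells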
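Buffer: 50 mM Hepes-Na pH 7.6, 10 mM MgCl2, 0.01% Nonidet P-40, 0.01% BSA. Enzyme 15 nM, pre-exposed to compound 15 min; substrates then added and fluorescence change tracked over 30 min.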
G9a inh = blocks human histone lysine methyltransferase G9a; Potency, µM (top dose mostly 102 µM), without a hit: at the top dose activity, negative = inhibition, hits mostly inhibitors; AID 504332; 350,000 tested, 8.8% active; G9a H3K9 monomethylation, AlphaScreen, 2 h; note: % is set by controls: 0 for no effect and ±100 for the full control effect; nearly all actives have a fitted effect of over 75% in size
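Readings reflect AlphaScreen signal from monomethyl-H3K9 antibody detection. HMT at 20 nM; substrate b-H3K9 500 nM; cofactor SAM 20 uM; 2 h RT reaction; compounds tested as titrations in qHTS with 15 min preincubation.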
BAZ2B inh = BAZ2B (human) inhibition | AlphaScreen BAZ2B-H3K14Ac peptide displacement | AID 504333 | 360,000 tested, 4.4% active | Potency, µM (highest dose often 114 µM), for inactives: top-dose activity change, negative = inhibition, usual class: inhibitors | Q9UIF8; note: % is set by controls: 0 for no effect and ±100 for the full control effect; nearly all actives have a fitted effect of over 60% in size
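In this displacement format the biotinylated H3(5-23) peptide acetylated at Lys14 serves as ligand at 50 nM, with BAZ2B at 50 nM in PBS pH 7.4 containing 0.01% Tween-20. Donor and acceptor beads are 10 ug/mL final.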
L3MBTL1 inh = L3MBTL1 (human) inhibition; Q9Y468; AlphaScreen L3MBTL1–H3K9me1 peptide binding; Potency, µM (series often up to 57.1 µM), without a hit: at the highest dose activity, negative = inhibition, actives largely listed as inhibitors; 230,000 tested, 0.66% active; AID 485360; note: % is set by controls: 0 for no effect and ±100 for the full control effect; nearly all actives have a fitted effect of over 60% in size
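L3MBTL1 (50 nM) pre-complexed 30 min with biotinylated H3(1-15)K9me1 peptide (75 nM), then compounds added for 30 min at room temperature; AlphaScreen streptavidin donor/nickel chelate acceptor beads (10 ug/mL final) read after 30 min dark incubation.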
JMJD2A Tudor = blocks the human JMJD2A Tudor domain; O75164; AlphaScreen JMJD2A-Tudor / H3K4me3 peptide binding; Potency, µM (top dose mostly 114 µM), inactives show top-dose activity change, negative = inhibition, most hits filed as inhibitors; 390,000 tested, 4.4% active; AID 504339; note: % is set by controls: 0 for no effect and ±100 for the full control effect; nearly all actives have a fitted effect of over 50% in size
HP1b binding inh = HP1-beta chromodomain-methylated histone interaction inhibition | 390,000 tested, 0.56% active | Potency, µM (doses to about 114 µM), without a hit: at the highest dose activity change, negative = inhibition, hits mostly inhibitors | AlphaScreen HP1-beta / biotin-H3K9me3 peptide binding | P83916; note: nearly all actives have a fitted effect of over 70% in size
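Compound inhibition of the preformed complex between 50 nM HP1-beta and 50 nM biotinylated H3K9me3 peptide was read by AlphaScreen. Buffer was PBS pH 7.4 with 0.01% Tween-20. Incubations ran 30 min at room temperature, with 10 ug/mL donor/acceptor beads.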
An asterisk follows results filed as active; u = inconclusive; x = no result shown; ! = not confirmed by another sample; [ ] = another dose, or the depositor's remark. In the library only some 12% were active in any assay of this set; here they are far more common. Calls come from the whole dose curve; as a rule, active = well fitted curve in the direction sought with a large enough effect; inconclusive = small, poorly fitted or top-dose-only effect, or another doubt; inactive = no such curve, though single readings can be large; an effect the other way counts as inactive or inconclusive. Potency is the fitted concentration of half-maximal effect.

SMILES	Sfp inh	G9a inh	BAZ2B inh	L3MBTL1 inh	JMJD2A Tudor	HP1b binding inh
CCN1C(=O)[C@H]2[C@@H](c3ccc(-c4ccc5c(c4)OCO5)cc3)N[C@@](Cc3ccccc3)(C(=O)OC)[C@H]2C1=O	x	x	x	0.5%	-23.4%	36.7%
N#Cc1ccc(C(=O)NCC2CCCCC2)cc1	12.9%	50.1µM*	0.9%	x	12.0%	21.5%
O=C(NCCO)c1ccc2c3n(nc2c1)-c1ccc(Cl)cc1CO3	89.1µM*	-6.1%[12.7 µM]	6.5%	x	0.0%	36.9%
COCCn1nnnc1C(c1ccc2ncccc2c1)N1CCc2ccccc21 (stereo unspecified)	12.0%	50.1µM*	-35.8%	-9.8%	-23.0%	10.8%
Cc1cnc(CNc2ncnc3ccc(-c4ccc(N(C)C)cc4)cc23)cn1	u	-7.0%[0.501 µM]	x	x	x	x
COc1ccc(OC)c(NC(=O)CSc2nncc3ccc(OC)c(OC)c23)c1	u	x	79.4µM*	3.1%	-33.1%	9.3%
Cn1c(=O)[nH]c2cc(-c3noc(-c4cccc(Cl)c4)n3)ccc21	x	-6.6%[59 µM]	4.4%	x	-14.2%	21.3%[57 µM]
CC1=NN(c2nc(-c3ccc(C)cc3)cs2)C(=O)C1N=Nc1ccc2ccccc2c1 (stereo unspecified)	10.8%	1µM*	u	-9.6%	u	-27.7%
Cc1cccc(NC(=O)C2CCCN2S(=O)(=O)c2ccc3nc(-c4ccccc4)[nH]c3c2)c1 (stereo unspecified)	x	-8.9%[59 µM]	u	x	-22.7%	11.9%
Cn1c(=O)n(C)c2cc(CNCc3ccc(C(=O)O)cc3)ccc21	x	-1.8%[59 µM]	0.4%	x	-9.9%	-4.9%
CN(C)/C=C\C(=C/C(=O)C(F)(F)F)Nc1ccccc1Oc1ccccc1	44.7µM*	-34.9%	-26.2%	-5.7%	u	-5.5%
COCCN1CCn2c(nc3cc(NC(=O)c4cccs4)ccc32)C1	-9.2%	20µM*	-33.5%	x	-11.6%	16.2%
COc1ccccc1CCNC(=O)Cc1c(C)c2cc(Cl)c(O)cc2oc1=O	x	3.3%[59 µM]	2.5%	x	3.1%	58.4%
COc1ccc(C2CC(=O)c3cc(-c4nc(-c5cccc([N+](=O)[O-])c5)cs4)c(=O)n(-c4ccc(C)c(C)c4)c3C2)cc1 (stereo unspecified)	x	11.2µM*	-38.6%	x	-21.5%	36.7%
COc1ccc(/C=C2\SC(=S)N(CCC(=O)N3CCOCC3)C2=O)cc1	11.2%	43.2%[12.7 µM]	14.2%	x	-12.9%	4.3%
COc1cccc(C(=O)Nc2cc3c(cc2N2CCOCC2)n(C)c(=O)n3C)c1	-2.5%	20µM*	u	x	-6.9%	79.5%
CCn1c(=O)cc(OCC(=O)N2CCCCCC2)c2ccccc21	6.8%	23.3%[59 µM]	11.0%	2.7%	15.8%	23.1%
Cc1snc2sc(C(=O)c3ccc(F)cc3)c(N)c12	39.8µM*	x	-13.6%	x	1.1%	57.8%
CCN(CC)S(=O)(=O)c1cccc(NC(=O)CN(C)Cc2cccc(OC)c2)c1	89.1µM*	-115.3%[12.7 µM]	50.1µM*	4.8%	1.58µM*	22.4µM*
COc1ccc(-n2c(CCC(=O)O)ccc2-c2ccccc2)cc1	-24.3%	50.1µM*	u	u	-19.6%	14.2%
COc1ccc(C(c2nnnn2CCc2ccccc2)N2CCN(C3CCCC3)CC2)cc1 (stereo unspecified)	-0.3%	79.4µM*	4.6%	0.5%	-31.7%	11.1%
COc1ccc2c(-c3ccc(OCCN4CCOCC4)cc3)c(-c3ccccc3OC)sc2c1	x	x	x	-23.2%	u	-17.0%
Cc1ccccc1Cn1c(=O)n(CCc2ccccc2)c(=O)c2sc3ccccc3c21	x	-7.6%[59 µM]	-33.7%	x	-5.6%	17.1%
Cn1c(N/N=C/c2c[nH]c3ccccc23)nc2ccccc21	-24.8%	u	31.6µM*	u	50.1µM*	-37.0%
COCC(=O)Nc1ncc(S(=O)(=O)c2ccc([N+](=O)[O-])cc2)s1	7.6%	35.5µM*	x	6.1%	u	7.3%
SMILES	Sfp inh	G9a inh	BAZ2B inh	L3MBTL1 inh	JMJD2A Tudor	HP1b binding inh
Cc1cccc(NC(=O)Cn2nc(-c3ccccc3)c3cnc4ccccc4c32)c1	x	16.8%[59 µM]	-8.4%	x	-14.3%	30.1%
[O-]/[N+](=C\c1ccccc1)c1ccc(Br)cc1	x	9.1%[2.33 µM]	u	-14.8%	u	-3.2%
COc1cc(C2Nc3ccccc3C(=O)N2Cc2ccccc2)ccc1OCc1ccccc1 (stereo unspecified)	x	x	x	x	-25.4%[57.1 µM]	1.5%[57 µM]
NC(=S)N=Nc1ccc(NN=C(N)N)cc1	0.562µM*	u	39.8µM*	x	11.2µM*	3.98µM*
COc1ccc(Br)cc1CNC(=O)CSc1n[nH]c(-c2ccccc2)n1	x	-2.1%[59 µM]	3.9%	x	-11.7%	31.2%[57 µM]
Cc1cc2ccccc2c(=O)n1CC(=O)N1CCN(c2cccc(Cl)c2)CC1	-3.2%	-22.7%[2.33 µM]	8.7%	x	-8.9%	16.8%
COc1cc(NC(=S)NC(C)(C)C)c(OC)cc1Cl	-26.1%	u	-37.4%	-1.1%	u	-7.5%
CCN(CC(=O)Nc1cccc(S(=O)(=O)N(C)c2ccccc2)c1)Cc1ccccc1	x	9.0%[12.7 µM]	32.3%	49.1%	-11.7%	28.9%
O=C(CN1C(=O)C2C3C=CC(C3)C2C1=O)Nc1nc2ccccc2[nH]1 (stereo unspecified)	-1.6%	79.4µM*	-35.2%	x	11.2µM*	6.4%
CC(C)(C)c1ccc(C(=O)Oc2ccc3c(c2)OCC3=O)cc1	-1.5%	50.1µM*	6.2%	x	4.7%	35.0%
CCC(=O)NC(=S)NNC(=O)c1ccc([N+](=O)[O-])cc1	79.4µM*	u	15.0%[57.1 µM]	12.4%	79.4µM*	4.9%
CCCOc1ccc(C2C(=O)N(C3CCCCCC3)CC(=O)N2CCC2=CCCCC2)cc1OC (stereo unspecified)	x	-18.2%[59 µM]	-2.4%	x	-16.5%	32.0%
COc1ccc2[nH]cc(CC(=O)O)c2c1	13.2%	-10.7%	-2.7%	1.2%	-26.5%	18.3%
CN1CCN(CCC(=O)Nc2cccc(Br)c2)CC1	17.5%	56.2µM*	-29.7%	x	-9.2%	19.8%
COCCCNC(=O)Cn1c(=O)n(-c2cccc(C)c2)c(=O)c2c1c1cc(C)ccc1n2C	x	1.0%[59 µM]	-1.3%	x	-14.4%	34.7%
Cc1ccc(CCCOC(=O)C[N+]2(C)CCOCC2)cc1	u	10µM*	-19.5%	5.6%	35.5µM*	27.1%
O=C(Cn1nc(-c2ccco2)ccc1=O)Nc1cc(Cl)ccc1Cl	44.7µM*	x	7.9%	x	-12.5%	28.8%
O=C(O)c1cc(O)c2c(c1)C(=O)c1cc(O)cc(O)c1C2=O	10µM*!	-32.2%[12.7 µM]	50.1µM*	2.51µM*	u	-37.9%
CCOc1cccc(C(=O)NC(=S)Nc2ccccc2)c1	-26.6%	u	u	-7.1%	u	u
COc1cc(/C=N/NC(=O)NC2CCCCC2)cc(OC)c1O	-12.7%	50.1µM*	-14.4%	-4.1%	-18.5%	-6.5%
COc1ccc(/C=C2\NC(=S)N(CC3CCCO3)C2=O)c(OC)c1C (stereo unspecified)	-18.2%	50.1µM*	u	x	-31.5%	16.7%
CCSc1nnc2c(n1)OC(CC)N(C(C)=O)c1ccccc1-2 (stereo unspecified)	x	u	4.7%	x	5.5%	43.0%
